Screening data as filed in PubChem.
Sampled rows, rich in hits. Any-hit rate of the full collection: about 4.3%.
AF4-AF9 inh = inhibitors of AF4 peptide binding to AF9, primary screen, biochemical, AlphaScreen, biotin-AF4 peptide, FLAG-AF9, single point; Protein AF-9 (Homo sapiens), P42568; actives 0.47% (n = 350,000); inhibition, % at 10 µM; AID 651704, 2012;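 active = every replicate reaching a set inhibition limit, whatever the replicate mean, cut at about 25% in these data; inconclusive = mean inhibition reaches that limit but some replicates miss it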;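 note: 0% = plate neutral control median and 100% = total signal loss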
Target sequence (P42568 whole entry, looked up): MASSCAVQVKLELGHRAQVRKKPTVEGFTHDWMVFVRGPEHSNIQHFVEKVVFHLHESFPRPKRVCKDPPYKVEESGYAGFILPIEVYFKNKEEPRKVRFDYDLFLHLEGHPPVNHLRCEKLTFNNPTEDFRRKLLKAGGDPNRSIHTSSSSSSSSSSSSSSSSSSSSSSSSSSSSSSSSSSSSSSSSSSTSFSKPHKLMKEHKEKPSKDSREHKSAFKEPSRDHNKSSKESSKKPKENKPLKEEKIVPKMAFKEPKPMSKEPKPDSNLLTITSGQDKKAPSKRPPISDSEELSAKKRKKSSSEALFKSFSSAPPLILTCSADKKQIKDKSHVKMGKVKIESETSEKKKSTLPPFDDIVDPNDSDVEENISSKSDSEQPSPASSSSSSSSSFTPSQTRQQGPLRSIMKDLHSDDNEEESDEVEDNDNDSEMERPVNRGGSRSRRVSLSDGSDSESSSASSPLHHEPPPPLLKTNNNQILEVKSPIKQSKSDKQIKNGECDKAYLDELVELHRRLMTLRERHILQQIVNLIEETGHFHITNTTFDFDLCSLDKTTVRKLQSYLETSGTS
Wnt act = Wnt/beta-catenin pathway activators, primary screen, cell-based, plate reader, single point | Wnt/beta-catenin reporter cell assay, activator | actives 1.2% (n = 300,000) | activation, % at 9.35 µM; in the data active = activation above about 30%, passing the limit was not always enough; inconclusive = no clear call, values can overlap the other calls;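 note: 0% = neutral control wells and 100% = positive control wells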
SMARCA2 activ = SMARCA2 (BRM) function activators, primary screen, cell-based, luminescence, high throughput. MG213 cells, MMTV-luciferase reporter, dexamethasone, overnight. activation, % at 9.1 µM. actives 1% (n = 370,000); in the data active = activation above about 7.8%;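 note: 0% = vehicle wells and 100% = reference activator wells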
FGF22 binding = binders of human FGF22 protein, primary screen, FGF22 synaptogenesis inhibitor project, biophysical, thermal shift, single point. Fibroblast growth factor 22 (Homo sapiens), Q9HCT0. recombinant FGF22 thermal shift, SYPRO orange fluorescence; percent of sucrose octasulfate shift, DMSO zero. activity (Tm shift, normalised), % at 9.99 µM. actives 1.5% (n = 340,000);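 active = mean Tm shift, scaled 0 neutral to 100 positive control, at about 1.3% or above, every replicate too, limit read from the data; inconclusive = no clear call, values can overlap the other calls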
esBAF inh = Bmi1 luciferase reporter increase in mESCs, primary screen, esBAF inhibitor project, mouse ES cells, Bmi1 luciferase knock-in, single point | reporter increase, % at 12.5 µM | 24 h; 100% = twice the neutral-well signal | actives 2% (n = 350,000); in the data active = activation above about 40%; inconclusive = no clear call, values can overlap the other calls;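 note: 0% = median of the plate's neutral control wells and 100% = double that signal; a rise in the Bmi1 reporter signal indicates esBAF inhibition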
MITF TRPM1 HTS = activators of MITF-driven TRPM1 promoter reporter, primary screen, cell-based, SK-MEL-5, luciferase, single point | activation, % at 12.5 µM | SK-MEL-5 TRPM1-promoter luciferase, 24 h; % of positive control, neutral wells = 0 | actives 0.75% (n = 300,000);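 active = mean activation of at least 80% with every replicate also reaching 80%; inconclusive = mean reaches 80% but some replicate falls short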;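 note: 0% = neutral control wells and 100% = parthenolide positive control wells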
* hit, by the source's call; u = inconclusive; x = not tested or not shown.

SMILES	AF4-AF9 inh	Wnt act	SMARCA2 activ	FGF22 binding	esBAF inh	MITF TRPM1 HTS
COc1ccc(NC(=O)N(C)C[C@H]2OCCCC[C@H](C)Oc3ccc(N(C)C)cc3C(=O)N([C@@H](C)CO)C[C@@H]2C)cc1	-3	x	x	-1	3	x
COC(=O)Nc1nnc(-c2ccccc2Cl)s1	x	x	5	x	24	88*
CCCC(=O)c1ccc(N2CCCC2)c(F)c1	x	49*	0	x	u	68
CCSc1nc(N)nc2c1ncn2C1OC(CO)C(O)C1O (stereo unspecified)	2	-2	-4	0	x	2
Cc1ccc(N2NC(=O)/C(=C/c3ccc(-c4ccc(Cl)c(C(=O)O)c4)o3)C2=O)cc1	-3	0	-1	0	-8	6
O=c1[nH]c(=O)n(-c2ccc(F)cc2)c2c1C(C(F)(F)F)(C(F)(F)F)N=C(c1ccc(F)cc1)N2	-45	-13	-1	1.9*	x	-22
COc1ccc2cc3cc(C(=O)NCc4ccco4)oc3nc2c1	x	8	-1	x	x	18
CCN(CC)c1ccc(C(=O)NNC(=O)CCNC(=O)c2ccccc2)cc1	1	-4	-1	0	6	20
CC(=O)Nc1ccc(C(=O)OCC(=O)NCc2ccc3c(c2)OCO3)cc1	-38	1	-4	43*	x	-3
COc1ccc(CCNC(=O)CSc2nc(C)cs2)cc1	-1	-2	-3	0	x	10
O=c1cc(-c2ccc(O)cc2)oc2cc(O)cc(O)c12	-1	46*	0	0	u	94*
Cc1occc1-c1nnc(SCC(=O)Nc2nc(C(C)(C)C)cs2)o1	5	-1	-1	0	39	10
Cc1ccc(C(=O)O)cc1NC(=S)NC(=O)c1ccc([N+](=O)[O-])c(C)c1	12	0	1	43*	x	-6
O=C(CCN1CCOCC1)c1ccc2c(c1)OCCO2	x	x	-2	x	8	-3
Cc1cc(OCc2cc(C(=O)NC(C)c3c(C)nn(C)c3C)no2)cc(C)c1Cl (stereo unspecified)	2	1	0	0	83*	46
CCC(=O)Nc1ccc2c(c1)OC[C@H](C)N(Cc1ccccn1)C[C@H](C)[C@H](OC)CN(C)C2=O	2	x	x	0	-5	x
CCCNC1(C(N)=O)CCN(Cc2ccccc2)CC1	-2	-4	-4	43*	-4	-8
Cc1ccc(C(=O)Nc2ccc3c(c2)OCO3)cc1Cl	-3	46*	3	0	39	87*
O=C(NC1=NCCS1)c1cc(-c2ccc(F)cc2)nc2ccccc12	0	x	-1	0	x	41
CC(C)n1ncc2c(C(=O)Nc3ccc(S(C)(=O)=O)cc3)cc(C3CC3)nc21	1	-1	-1	0	1	1
CCNC(=O)C[C@H]1CC[C@H]2[C@@H](COc3ccc(NC(=O)Nc4ccccc4)cc3C(=O)N2C)O1	x	x	-2	x	x	x
COc1ccc2nc(NC(=O)c3ccc4ncsc4c3)sc2c1	x	x	x	x	67*	u
Cc1noc(C)c1S(=O)(=O)N(C)C[C@H]1Oc2ccc(NS(=O)(=O)c3cccs3)cc2CC(=O)N([C@H](C)CO)C[C@@H]1C	5	x	x	0	-1	x
C[C@H](CO)N1C[C@H](C)[C@H](CN(C)C(=O)Cc2cccnc2)Oc2ncc(C#Cc3ccccc3F)cc2C1=O	-2	x	x	0	-3	x
O=C(C1CCCC1)N1CC2(C1)[C@@H](c1ccccc1)[C@@H](CO)N2Cc1ccccc1F	0	x	x	x	x	x
SMILES	AF4-AF9 inh	Wnt act	SMARCA2 activ	FGF22 binding	esBAF inh	MITF TRPM1 HTS
O=c1oc2ccccc2cc1-c1nnc(NCc2ccco2)s1	x	72*	7	x	3	x
C[C@@H]1CN([C@H](C)CO)C(=O)c2cc(C#CC3CC3)cnc2O[C@@H]1CN(C)C(=O)CC1CC1	-4	x	x	0	2	x
CC(C)[C@H](NC(=O)c1ccccc1Cl)C(=O)OCC(=O)Nc1ccc(S(=O)(=O)N2CCOCC2)cc1	-10	-7	-2	42	-6	1
O=C(CN1CCOCC1)Nc1ccc(-c2nc3ccccc3[nH]2)cc1	x	x	1	x	x	84*
O=C(CSc1nc2ccccc2c(=O)n1CCCO)NCc1ccccc1	x	-14	-3	x	0	9
O=C1CCCCC1Sc1nnc(-c2ccc3c(c2)OCO3)o1 (stereo unspecified)	-3	-19	-5	43*	x	-43
CC(C)NC(=O)C12CC3CC(C1)CC(C(=O)NC(C)C)(C3)C2	-1	-7	2	44*	8	-5
Cc1noc(C)c1C(=O)Nc1sccc1C(N)=O	0	-1	7.9*	0	-12	-1
Cc1cc(-c2nnc(SCC(=O)c3ccc4c(c3)OCCO4)o2)no1	-2	-3	-2	44*	x	-9
Cc1occc1-c1nnc(SCC(=O)N2CCCCC2C)o1 (stereo unspecified)	3	5	-3	0	10	13
Cn1c(=O)c2[nH]c(CCNC(=O)c3ccccc3)nc2n(C)c1=O	-4	0	-1	43*	-2	8
C=CCNC(=S)N/N=C/c1cccc([N+](=O)[O-])c1	3	2	0	43*	10	2
O=c1cc[nH]c2cc(Cl)ccc12	-4	2	1	0	-6	2
Cc1nc(Sc2ccccc2)c(C#N)cc1-c1ccccc1	x	x	x	x	20	23
COc1ccccc1NC(=O)N(C)C[C@H]1OCc2ccccc2-c2ccccc2C(=O)N([C@H](C)CO)C[C@H]1C	-15	x	x	x	-3	x
CO[C@@H]1CN(C)C(=O)c2cc(NS(=O)(=O)c3ccccc3C)ccc2OC[C@H](C)N(C)C[C@@H]1C	-5	x	x	0	1	x
CNC(=S)N(CCc1c(C)[nH]c2ccc(F)cc12)Cc1ccco1	4	-2	-3	0	-5	-12
Cc1noc(C)c1NC(=O)N(C)C[C@@H]1Oc2ccc(NC(=O)Nc3ccc4c(c3)OCO4)cc2CC(=O)N([C@H](C)CO)C[C@@H]1C	-12	x	x	0	-2	x
CCCc1ccc(OCC(=O)Nc2cc(S(=O)(=O)CC)ccc2O)cc1	-1	-1	-3	44*	-8	-4
BrC(=C\c1ccccc1)/C=N/Nc1nc2ccccc2[nH]1	x	33*	1	x	x	30
C[C@H]1CCCCO[C@H](CN(C)C(=O)Cc2ccccc2)[C@@H](C)CN([C@@H](C)CO)C(=O)c2cc(NC(=O)Nc3ccc4c(c3)OCO4)ccc2O1	4	x	x	-1	1	x
